Entries with a potency or affinity are not part of this list.
biological target: HMG-CoA reductase [Enterococcus faecalis] (UniProt Q9FD70); experiment: inhibitors of E. faecalis class II HMGR, confirmation, biochemical, Enterococcus faecalis (AID 1233);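 also: 0% = full reaction carrier wells and 100% = background wells lacking mevalonate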; settings: purified E. faecalis HMGR, NADPH absorbance 340 nm kinetics; series mostly up to 100 µM; inhibition: at the top concentration

inhibition, inactive:
COc1ccc(N2C(=O)C(CN3CCCCC3)C2c2ccccc2)cc1 (stereo not drawn) -6.91%
COc1ccc(-c2nnc(SC(C)C(=O)Nc3ccc4c(c3)OCCO4)o2)cc1 (stereo not drawn) -2.47%
Cc1nn2c(C(F)(F)F)cc(-c3ccc(Cl)cc3)nc2c1C(=O)N1CCOCC1 -4.39%
CCCCCCCCNC(=S)NCCN1CCCCC1 -6.35%
O=C(CSc1nc2ccccc2n1CCc1ccccc1)N1CCOCC1 -2.07%
CCN(CC)CCCCCOc1ccccc1OC -1.77%
Cc1cc(/C=C(\C#N)C(=O)NCc2cccs2)c(C)[nH]1 -9.51%
COCc1cc(C)n(CC(=O)OC)c(=O)c1C#N -0.1%
Nc1ccc(C(=O)Nc2ccc(OC(F)(F)C(F)F)c(NC(=O)c3ccc(N)cc3)c2)cc1 -4.86%
O=C(COC(=O)/C=C/c1ccco1)Nc1ccc(F)cc1Cl -0.84%
CCOc1ccccc1C(=O)NC1CCN(Cc2nnnn2C2CCCC2)CC1 -1.25%
COC(c1ccccc1)c1nnc(CCC(=O)NCCC(C)C)o1 (stereo not drawn) -0.95%
CN(C)c1ccc(N=C/C=C2\N(C)c3ccccc3C2(C)C)cc1 1.95%
CCN(C(=O)CCc1nc(-c2ccccc2F)no1)c1cc(OC)ccc1OC -4.63%
CN(CCOC(=O)c1cccc(Br)c1)C(C)(C)C -4.97%
COC(=O)C1=C(CSc2nc3c(cc2C#N)CN(C)CC3)OC(N)=C(C#N)C1c1ccc(F)cc1 (stereo not drawn) -8.53%
COc1ccc(/C=N/NC(=O)C(C)Sc2ccccn2)cc1[N+](=O)[O-] (stereo not drawn) -10%
Cc1ccsc1C=C1C(=O)c2ccccc2C1=O -0.95%
O=C(/C(=C/c1ccc(Cl)cc1)c1nc2ccccc2[nH]1)c1ccccc1 -2.1%
Cc1cccc(S(=O)(=O)Nc2ccc(-c3cn4ccccc4n3)cc2)c1 -5.01%
COc1ccc(OC)c(-n2nnnc2SCC(=O)Nc2ccccc2N2CCOCC2)c1 -5.58%
COc1ccccc1-c1c(C(F)(F)F)oc2cc(OC(=O)c3cccc([N+](=O)[O-])c3C)ccc2c1=O -3.18%
CCCNC(=O)c1cc2c(C(F)(F)F)nn(C)c2s1 -1.54%
CCOC(=O)c1sc(NC(=O)CSc2nccc(C)n2)nc1C -13.7%
Cc1ccc(S(=O)(=O)N2CCCC2C(=O)Nc2nc3ccccc3s2)cc1 (stereo not drawn) -3.26%
Cc1ccc(C2C(C(=O)c3ccco3)=C(O)C(=O)N2c2nnc(C)s2)cc1 (stereo not drawn) -3.22%
O=C(CCc1ccccc1)Nc1ncc2c(n1)CCCC2=O -1.28%
CCOc1ccc(/C(O)=C2/C(=O)C(=O)N(CC3CCCO3)C2c2ccco2)cc1 (stereo not drawn) -5.36%
Cc1ccc(NC(=O)NC2CCCCC2)cc1S(=O)(=O)N1CCOCC1 1.4%
COc1ccc(C/C(C)=N/NS(=O)(=O)c2ccc(Br)cc2)cc1 -5.94%
Cn1c(SCC(=O)N2CCCC2=O)nnc1-c1ccccc1F -0.06%
CCn1c(SCC(=O)N/N=C/c2ccc(C)o2)nnc1-c1ccccc1 -0.02%
CCCCC1C2=C(CC(C)(C)CC2=O)OC2=C1C(=O)CC(C)(C)C2 0.17%
Clc1ccc(NNc2ccnc3cc(Cl)ccc23)cc1 -3.15%
COc1ccc2cc(C3NC(=O)c4ccccc4N3)c(Cl)nc2c1 (stereo not drawn) -3.73%
Cc1ccccc1NC(=S)NCc1ccc2c(c1)cc(C)n2C -9.31%
CCCOP(=O)(OCCC)c1nc(-c2ccccc2)oc1NCc1ccccc1 0.1%
CCCCOC(=O)c1nc[nH]c1C(=O)OCCCC -4.01%

Reference: PubChem BioAssay AID1233 (SRMLSC, 2008)
